Shown are actives, neighbours in structure and some others; about 6.8% of the full set was active somewhere.
Autofluor 339 = intrinsic fluorescence of library compounds, ex339/em460 – biochemical, MLSMR library, data from DPM-DC assay, artefact control, profiling panel. AID 709. compound autofluorescence, ex339/em460 nm, NADH buffer; hits give high values; 1 = no-compound wells, NADH background. fluorescence fold increase at 10 µM. 5.5% of 65,000 active;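 active = at 10 µM, mean starting fluorescence two-fold or more over control wells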;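 note: signal is the first read of a kinetic run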
MK inhibit = blocks S. pneumoniae mevalonate kinase | inhibition, % at 10 µM | 0.48% of 65,000 active | purified MK, PK/LDH-coupled NADH absorbance 340 nm;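 active = ranked among the strongest by inhibition in the single 10 µM screen, a fixed top-ranked set picked for dose follow-up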
NADH enzymes = inhibition of NAD/NADH coupling enzymes, library profiling; AID 774; IC50, µM (top dose mostly 10 µM), inactives show top-dose inhibition; coupled PK/LDH NADH assays, four targets; 0.02% of 65,000 active;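 active = single-dose screening hits from any of four coupled enzyme assays that gave an IC50 when retested across doses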;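 note: the DPM-DC format reads NADH fluorescence rather than 340 nm absorbance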
DPM-DC inhibit = S. pneumoniae DPM-DC inhibition | purified DPM-DC, PK/LDH coupled NADH fluorescence | 0.49% of 65,000 active | calls only at 10 µM;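 active = the 320 compounds with the highest percent inhibition in the single-dose primary screen, excluding strongly autofluorescent ones, cut at about 32% in these data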;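 note: kinetic rate of NADH fluorescence loss reporting ADP formed by the decarboxylase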
Spn PMK inh = blocks S. pneumoniae phosphomevalonate kinase; purified PMK, PK/LDH-coupled NADH absorbance 340 nm; 0.49% of 65,000 active; inhibition, % at 10 µM; AID 539;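 active = top-ranked compounds by inhibition in the single 10 µM screen, taking a fixed number of the strongest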;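 note: 0% = full reaction with DMSO carrier and 100% = background rate without enzyme reaction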
A340 absorber = absorbance at 340 nm; compound absorbance at 340 nm, fold over control; fold change at 10 µM; 65,000 tested, under 10 active; AID 708;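 active = at 10 µM dose, initial 340 nm absorbance at least 2 fold that of control wells; inactive = change under 2 fold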;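 note: initial absorbance extrapolated from kinetic A340 decline of NADH oxidation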
Numbers without * were called inactive; i = inactive; · = no result given; + = active, no number.

SMILES	Autofluor 339	MK inhibit	NADH enzymes	DPM-DC inhibit	Spn PMK inh	A340 absorber
Cc1cccc(N2CCN(S(=O)(=O)c3cnc[nH]3)CC2)c1C	1.1	10	5%	i	5	1
O=c1[nH]c(-c2ccncc2)nc2ccccc12	1.2	21	24%	+	18	1.1
Cn1c(=O)c2c(SCc3cccnc3)nc(C3CC3)nc2n(C)c1=O	1.1	5	4%	i	6	1
CCCCN(C(=O)NC(=O)Nc1ccccc1OC)S(C)(=O)=O	1.1	5	4%	i	6	0.99
CCCn1c(=N)c(C(=O)NCC2CCCO2)cc2c(=O)n3cccc(C)c3nc21 (stereo not given)	3.7*	13	17%	·	20	1
COc1cccc(NS(=O)(=O)c2ccc3[nH]cc(C(=O)NCCN4CCOCC4)c(=O)c3c2)c1	1.4	7	8%	i	16	1.1
COc1ccc(N(C)C(=O)CCC(=O)Nc2ccc3nc(N4CCOCC4)cc(C)c3c2)c(OC)c1	4.8*	4	9%	·	13	1
Cc1ccccc1N(C)S(=O)(=O)c1ccc2[nH]cc(C(=O)NCC3CCCO3)c(=O)c2c1 (stereo not given)	2.1*	0	16%	i	21	1
CCCOC(=O)C1=C(C)NC2=C(C(=O)CC(C)(C)C2)C1c1ccc(N(C)C)cc1 (stereo not given)	1.1	0	1%	i	0	1.1
COC(=O)c1cc2c(=O)n3ccccc3nc2n(C)c1=N	3.8*	1	5%	·	8	1
CC(C)(C)NC(=O)CSc1ncnc2c1nnn2Cc1ccccc1Cl	1.1	0	13%	i	40*	1
CCN1CCCC1CNC(=O)CSc1cc(=O)n(C)c2cc(Cl)ccc12 (stereo not given)	1.3	0	1%	i	4	1.1
N#Cc1ccc(-c2cccnc2)nc1SCC(=O)Nc1sc2c(c1C#N)CCC2	1.1	62*	45%	i	47	1.1
COc1ccc(C2NC(=O)NC3=C2CCc2ccccc23)cc1 (stereo not given)	3.8*	8	11%	·	14	1.1
CCOC(=O)c1cc2c(=O)n3cc(C)ccc3nc2n(Cc2cccnc2)c1=N	2.1*	3	2%	·	0	1
COCCCn1cnc2c(c1=O)c1nc3ccccc3nc1n2CCc1ccccc1	2.4*	3	2%	·	0	1.1
COC(=O)c1[nH]c2cccc(OC)c2c1NC(=O)CN1CCOCC1	2.9*	2	3%	i	0	1.1
CCOc1ccc(-n2c(=S)sc3c(=O)[nH]c(SCC(=O)NCc4ccco4)nc32)cc1	1	0	4%	i	12	1.1
COc1cc(OC)c2c(C)cc(=O)oc2c1	3.8*	13	14%	·	14	1
O=C(Nc1cccnc1)c1cc(-c2ccc3c(c2)OCO3)on1	1.3	2	6%	i	16	1
O=C(NCc1ccco1)c1ccccc1NS(=O)(=O)c1ccc2c(c1)OCCO2	2.9*	0	11%	+	0	1.1
CCc1cc(/C(Cc2ccc3ccccc3n2)=N\O)c(O)cc1O	0.48	0	20%	+	5	1.1
Cc1ccc(-c2noc(CN3C(C)CCCC3C)n2)cc1 (stereo not given)	1.1	11	5%	i	15	0.99
C/C(O)=c1/ccc2cccc3nc(C)nc1c23	3*	0	13%	i	14	1.1
COCCn1cc(C(=O)NCCCN2CCC(C)CC2)c2c3ccccc3n(C)c2c1=O	2.5*	0	8%	+	15	1
COc1cccc(OC)c1-c1nnc(-c2cn(C)c3ccccc23)o1	3.8*	4	9%	·	13	0.99
Cc1ccc2oc(=O)cc(CN3CCOCC3)c2c1	1.1	5	6%	i	13	1
CN(C)c1ccc(-c2nn3c(C4CCCCC4)nnc3s2)cc1	2.5*	4	11%	i	4	1.1
Cc1ccc2[nH]c3c(NCc4ccco4)ncnc3c2c1	3.8*	4	3%	·	1	1.1
CCN(CC)S(=O)(=O)c1ccc2[nH]cc(C(=O)NCCC3=CCCCC3)c(=O)c2c1	1.3	0	5%	i	16	0.99

Compound activity deposited in PubChem by SRMLSC.
